# Measured values: PubChem BioAssay
# Calls of active or inactive are those of the source.
# Legend:
# [1] = test system: Plasmodium falciparum Sir2 (PF13_0152, Sir2A); assay: pfSir2 binders on small-molecule microarrays, primary screen, biochemical, small-molecule microarray, 635 nm fluorescence (AID 1098); conditions: small-molecule microarray binding, fluorescence 635 nm; higher = more signal;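 also: score merges spot fluorescence intensity with its signal-to-noise ratio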
# [2] = small-molecule microarray binders of probe aDKK1, primary screen, biochemical, biotinylated probe, 635/667 nm fluorescence (AID 1099); conditions: higher = more signal;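 also: score merges 667nm spot fluorescence with signal to noise across triplicate slides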
# [3] = small-molecule microarray binders of probe aCHRDL2, primary screen, biochemical, biotinylated probe, 635/667 nm fluorescence (AID 1100); conditions: higher = more signal
# [4] = splicing luciferase reporter signal modulators, primary screen, spliceosome inhibition project, cell-based, HEK293, splice +/- reporter (AID 1101); conditions: luminescence, 24 h, higher = more signal, called active from +8 up or from −8 down;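 also: HEK293 cells carrying a splicing-competent luciferase reporter gene; test concentration not given here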
# [5] = target: Fibroblast growth factor 10 (Homo sapiens) (UniProt O15520); assay: FGF10 binders on small-molecule microarrays, primary screen, biochemical, small-molecule microarray, 635 nm fluorescence (AID 1102); conditions: FGF10 binding, fluorescence 635 nm, higher = more signal
# [6] = test system: glycogen synthase kinase-3 (GSK3A per assay name; protocol says GSK3B); assay: GSK3 binders on small-molecule microarrays, primary screen, biochemical, small-molecule microarray, 635 nm fluorescence, GSK3A (AID 1103); conditions: small-molecule microarray binding, fluorescence 635 nm; higher = more signal; also: the record names both GSK3A and GSK3B
# [7] = target: Epidermal growth factor receptor (Homo sapiens) (UniProt P00533); assay: EGFR binders on small-molecule microarrays, primary screen, biochemical, small-molecule microarray, 635 nm fluorescence (AID 1104); conditions: EGFR binding, higher = more signal;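 also: score merges 667 nm emission intensity with spot signal to noise over triplicate slides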
# [8] = target: Follistatin-related protein 3 (Homo sapiens) (UniProt O95633); assay: FSTL3 binders on small-molecule microarrays, primary screen, biochemical, small-molecule microarray, 635 nm fluorescence (AID 1105); conditions: FSTL3 binding, higher = more signal;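 also: score merges emission near 667 nm and signal to noise per printed spot across three slides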
# [9] = target: Dickkopf-related protein 1 (Homo sapiens) (UniProt O94907); assay: DKK1 binders on small-molecule microarrays, primary screen, biochemical, small-molecule microarray, 635 nm fluorescence scan (AID 1106); conditions: DKK1 binding, higher = more signal;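 also: score merges emission near 667 nm with signal to noise over three replicate slides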
# [10] = test system: Inhibin beta A chain (activin A); assay: INHBA (activin A) binders on microarrays, primary screen, biochemical, small-molecule microarray, 635 nm fluorescence scan (AID 1107); conditions: small-molecule microarray binding, higher = more signal;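 also: mouse activin A protein probed at 4.33 µg/mL on printed slides; score merges bound-protein fluorescence near 667 nm with spot signal-to-noise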
# [11] = test system: Human papillomavirus type 1a protein E7 (residues 44-93); assay: HPV1a E7 fragment binders on microarrays, primary screen, biochemical, small-molecule microarray, residues 44-93, 635 nm fluorescence (AID 1108); conditions: small-molecule microarray binding, fluorescence 635 nm; higher = more signal;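 also: E7 fragment applied at 1 µg/mL in TBST for 1 h at 4 C; score combines spot fluorescence with its signal to noise ratio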
# [12] = modulators of HCV replicon luciferase signal, primary screen, HCV replication inhibitor project, Huh7 cells, luciferase reporter (AID 1109); conditions: 48 h, higher = more signal;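 also: huh7 hepatoma cells harbouring a luciferase neomycin HCV replicon reporter; luciferase luminescence as measure of HCV replicon replication; test concentration not given here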
# [13] = target: Left-right determination factor 2 (Homo sapiens) (UniProt O00292); assay: LEFTY2 binders on small-molecule microarrays, primary screen, biochemical, small-molecule microarray, 635 nm fluorescence scan (AID 1110); conditions: LEFTY2 binding, higher = more signal
# [14] = target: Calmodulin-1 (Homo sapiens) (UniProt P0DP23); assay: CALM1 binders on microarrays, EGTA buffer, profiling panel, biochemical, small-molecule microarray, Cy5-labelled CALM1 (AID 1111); conditions: Cy5-CALM1 binding fluorescence, higher = more signal;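 also: labelled calmodulin applied in Tris saline Tween buffer holding calcium plus EGTA and DTT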
# [15] = target: Calmodulin-1 (Homo sapiens) (UniProt P0DP23); assay: calcium-bound CALM1 binders on microarrays, profiling panel, artefact control for SMM control-protein annotation, biochemical, small-molecule microarray, Cy5-labelled CALM1, plus calcium (AID 1112); conditions: Cy5-CALM1 binding fluorescence, higher = more signal;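 also: score merges spot fluorescence with signal to noise from triplicate slides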
# [16] = small-molecule microarray binders of probe aWnt5a, primary screen, biochemical, biotinylated probe, 635/667 nm fluorescence (AID 1113); conditions: higher = more signal;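 also: score merges 667 nm fluorescence intensity with signal-to-noise per printed feature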
# [17] = small-molecule microarray binders of probe aShh, primary screen, biochemical, biotinylated probe, 635/667 nm fluorescence (AID 1114); conditions: higher = more signal;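 also: probe is biotin-labelled aShh protein from a stem cell growth factor screen; measures binding of labelled protein to compounds printed on the slide; score merges feature fluorescence at 667 nm with signal-to-noise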
# [18] = small-molecule microarray binders of probe aNog, primary screen, biochemical, biotinylated probe, 635/667 nm fluorescence (AID 1115); conditions: higher = more signal;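 also: probe is biotinylated aNog protein used at 0.15 µg/mL for 1 h at 4 C; z-score combines 667 nm fluorescence of each spot with its signal to noise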
# [19] = target: Torsin-1A-interacting protein 1 (Homo sapiens) (UniProt Q5JTV8); assay: LAP1 binders from COS7 cell lysate, primary screen, small-molecule microarray, 635/667 nm fluorescence (AID 1116); conditions: COS7-hLAP1 lysate binding, 635 nm fluorescence, higher = more signal
# [20] = target: Alpha-bungarotoxin (Bungarus multicinctus) (UniProt P60615); assay: alpha-bungarotoxin binders on microarray, profiling panel, artefact control for SMM control protein annotation, biochemical, small-molecule microarray, Alexa647 label, 635/667 nm fluorescence (AID 1117); conditions: alpha-BTX-A647 binding fluorescence, higher = more signal
# Alpha-bungarotoxin (Bungarus multicinctus), sequence (P60615 whole entry, looked up): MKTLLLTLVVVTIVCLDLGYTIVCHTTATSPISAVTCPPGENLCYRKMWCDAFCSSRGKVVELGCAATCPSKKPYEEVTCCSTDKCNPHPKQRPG
# Epidermal growth factor receptor (Homo sapiens), sequence (P00533 whole entry, looked up): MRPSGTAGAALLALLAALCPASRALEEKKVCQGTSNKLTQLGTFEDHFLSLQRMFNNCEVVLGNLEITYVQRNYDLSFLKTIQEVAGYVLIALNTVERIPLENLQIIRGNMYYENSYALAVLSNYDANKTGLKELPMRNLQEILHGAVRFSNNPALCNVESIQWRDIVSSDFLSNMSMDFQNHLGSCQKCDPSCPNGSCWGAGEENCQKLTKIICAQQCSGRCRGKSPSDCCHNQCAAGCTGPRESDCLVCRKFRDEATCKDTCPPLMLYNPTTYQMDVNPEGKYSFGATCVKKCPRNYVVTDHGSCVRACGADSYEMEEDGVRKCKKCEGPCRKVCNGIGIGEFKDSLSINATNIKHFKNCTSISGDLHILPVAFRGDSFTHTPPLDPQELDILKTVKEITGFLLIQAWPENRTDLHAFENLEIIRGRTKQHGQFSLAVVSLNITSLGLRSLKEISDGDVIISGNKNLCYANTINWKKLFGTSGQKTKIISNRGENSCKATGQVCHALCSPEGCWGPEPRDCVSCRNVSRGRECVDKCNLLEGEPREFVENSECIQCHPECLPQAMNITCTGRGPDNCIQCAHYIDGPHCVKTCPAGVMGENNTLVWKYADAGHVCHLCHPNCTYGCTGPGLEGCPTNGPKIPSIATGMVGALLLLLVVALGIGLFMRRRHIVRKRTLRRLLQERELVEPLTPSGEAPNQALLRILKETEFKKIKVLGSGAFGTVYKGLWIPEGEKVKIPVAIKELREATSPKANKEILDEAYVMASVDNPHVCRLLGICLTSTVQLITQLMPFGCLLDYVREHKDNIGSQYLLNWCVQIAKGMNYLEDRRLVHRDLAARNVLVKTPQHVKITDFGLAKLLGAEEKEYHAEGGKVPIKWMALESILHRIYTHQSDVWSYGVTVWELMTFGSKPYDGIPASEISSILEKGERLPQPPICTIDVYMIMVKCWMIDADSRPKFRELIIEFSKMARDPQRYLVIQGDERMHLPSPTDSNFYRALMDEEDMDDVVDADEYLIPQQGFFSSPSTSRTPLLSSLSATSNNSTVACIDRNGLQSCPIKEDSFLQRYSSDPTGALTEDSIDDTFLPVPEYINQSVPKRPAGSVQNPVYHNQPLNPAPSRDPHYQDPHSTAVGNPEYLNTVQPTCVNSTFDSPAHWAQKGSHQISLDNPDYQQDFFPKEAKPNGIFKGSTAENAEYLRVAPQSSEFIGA
# Torsin-1A-interacting protein 1 (Homo sapiens), sequence (Q5JTV8 whole entry, looked up): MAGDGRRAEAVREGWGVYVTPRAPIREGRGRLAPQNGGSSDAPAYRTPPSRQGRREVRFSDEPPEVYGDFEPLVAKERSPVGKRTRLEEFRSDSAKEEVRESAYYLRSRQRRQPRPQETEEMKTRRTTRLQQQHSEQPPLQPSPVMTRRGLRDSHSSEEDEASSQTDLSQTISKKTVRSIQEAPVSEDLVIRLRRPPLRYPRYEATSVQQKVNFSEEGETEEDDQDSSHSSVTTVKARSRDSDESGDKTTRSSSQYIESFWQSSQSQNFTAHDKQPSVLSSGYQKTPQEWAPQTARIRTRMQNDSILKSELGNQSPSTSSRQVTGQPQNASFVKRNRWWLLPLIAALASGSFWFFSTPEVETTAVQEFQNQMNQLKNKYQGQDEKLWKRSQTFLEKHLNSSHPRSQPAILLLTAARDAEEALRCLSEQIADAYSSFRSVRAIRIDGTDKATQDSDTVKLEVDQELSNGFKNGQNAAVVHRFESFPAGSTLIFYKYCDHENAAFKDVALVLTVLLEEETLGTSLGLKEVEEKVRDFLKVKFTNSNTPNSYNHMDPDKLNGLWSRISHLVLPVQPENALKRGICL
# Follistatin-related protein 3 (Homo sapiens), sequence (O95633 whole entry, looked up): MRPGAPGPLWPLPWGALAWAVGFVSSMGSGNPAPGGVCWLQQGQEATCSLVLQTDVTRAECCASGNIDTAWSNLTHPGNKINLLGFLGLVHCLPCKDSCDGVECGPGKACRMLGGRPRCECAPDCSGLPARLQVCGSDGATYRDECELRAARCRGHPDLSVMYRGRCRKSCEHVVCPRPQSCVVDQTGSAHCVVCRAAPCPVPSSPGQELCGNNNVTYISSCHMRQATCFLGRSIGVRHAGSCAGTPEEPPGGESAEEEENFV
# Fibroblast growth factor 10 (Homo sapiens), sequence (O15520 whole entry, looked up): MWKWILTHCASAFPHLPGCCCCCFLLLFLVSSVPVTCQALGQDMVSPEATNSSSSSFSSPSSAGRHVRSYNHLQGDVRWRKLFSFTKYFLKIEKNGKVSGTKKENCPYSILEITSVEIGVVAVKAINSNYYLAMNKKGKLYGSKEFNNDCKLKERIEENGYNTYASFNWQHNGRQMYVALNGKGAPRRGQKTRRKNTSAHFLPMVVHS
# Left-right determination factor 2 (Homo sapiens), sequence (O00292 whole entry, looked up): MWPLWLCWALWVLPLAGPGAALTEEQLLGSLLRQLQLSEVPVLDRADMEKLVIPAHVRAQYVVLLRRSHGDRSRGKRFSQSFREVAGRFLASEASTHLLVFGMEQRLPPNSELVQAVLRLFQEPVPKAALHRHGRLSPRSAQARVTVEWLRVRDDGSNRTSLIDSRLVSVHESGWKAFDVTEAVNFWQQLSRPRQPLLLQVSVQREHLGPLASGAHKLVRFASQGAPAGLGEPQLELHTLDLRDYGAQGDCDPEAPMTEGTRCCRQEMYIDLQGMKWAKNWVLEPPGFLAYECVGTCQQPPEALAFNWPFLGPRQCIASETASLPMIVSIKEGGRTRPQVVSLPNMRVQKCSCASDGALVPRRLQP
# Dickkopf-related protein 1 (Homo sapiens), sequence (O94907 whole entry, looked up): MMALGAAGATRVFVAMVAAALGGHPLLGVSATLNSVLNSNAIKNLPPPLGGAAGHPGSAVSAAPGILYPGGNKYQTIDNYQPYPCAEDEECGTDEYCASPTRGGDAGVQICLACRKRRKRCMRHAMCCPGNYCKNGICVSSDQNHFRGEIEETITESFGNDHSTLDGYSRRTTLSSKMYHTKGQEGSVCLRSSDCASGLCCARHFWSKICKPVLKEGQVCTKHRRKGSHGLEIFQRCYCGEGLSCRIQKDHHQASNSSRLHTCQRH
SMILES,composite z-score [1],composite z-score [2],composite z-score [3],z-score [4],composite z-score [5],composite z-score [6],composite z-score [7],composite z-score [8],composite z-score [9],composite z-score [10],composite z-score [11],z-score [12],composite z-score [13],composite z-score [14],composite z-score [15],composite z-score [16],composite z-score [17],composite z-score [18],composite z-score [19],composite z-score [20]
CCOC(=O)CCN1C(=O)[C@H]2[C@H]3[C@H](O)[C@H](O)CC(=NO[C@@H]4O[C@H](CO)[C@@H](O)[C@H](O)[C@H]4O)[C@@H]3CC[C@H]2C1=O,0.839,-0.188,-0.573,-0.104 (inactive),1.04,1.26,1.05,1.37,1.27,0.898,1.21,0.891,0.809,-0.896,-1.99,-0.0417,0.296,-0.0784,0.533,0.844
COC(=O)[C@H](C)NC(=O)CCC1CC(OC(=O)NCc2cccc3ccccc23)CC2(CCCC(COC(=O)NCc3cccc(C(F)(F)F)c3)O2)O1 (stereo not given in full),0.988,-0.0508,-0.134,-1.39 (inactive),0.908,0.611,0.473,0.677,0.303,-0.108,1.32,-0.548,0.925,1.1,0.269,-0.0384,-0.138,-0.23,0.208,0.292
CC(C)CON=C1C[C@@H](O)[C@@H](O)[C@@H]2[C@@H]3C(=O)N(c4ccc(F)cc4F)C(=O)[C@@H]3CC[C@@H]12,0.622,-0.153,-0.462,-0.817 (inactive),0.585,0.598,0.321,0.598,0.289,-0.287,0.463,-0.049,0.339,0.0012,-0.541,-0.0368,-0.279,-0.0563,0.142,0.421
CCN1C(=O)[C@H]2[C@H]3[C@H](O)[C@H](O)CC(=NO[C@@H]4O[C@H](COC(C)=O)[C@@H](OC(C)=O)[C@H](OC(C)=O)[C@H]4OC(C)=O)[C@@H]3CC[C@H]2C1=O,0.579,0.0594,-0.601,0.5 (inactive),0.868,0.612,0.591,1.11,0.735,-0.371,0.519,-0.835,0.671,-0.41,-0.564,0.0151,0.126,0.166,0.256,0.721
C#CCCCON=C1C[C@@H](O)[C@@H](O)[C@@H]2[C@@H]3C(=O)N(C4CCCCC4)C(=O)[C@@H]3CC[C@@H]12,0.369,0.0266,-0.287,0.466 (inactive),0.743,-0.0432,0.336,0.556,0.692,0.265,0.428,-0.0098,0.321,-0.346,-0.342,-0.0685,-0.212,-0.494,0.366,0.281
O=C1C[C@@H](O)[C@@H](O)[C@@H]2[C@@H]3C(=O)N(C4CCCCC4)C(=O)[C@@H]3CC[C@@H]12,0.607,-0.28,-0.504,0.602 (inactive),1.11,0.235,0.613,0.59,0.555,-0.156,0.242,-0.331,0.697,-0.0958,-0.397,-0.177,0.0898,-0.104,0.462,0.882
CO[C@H]1C[C@@H]2C[C@H](O)CC(CC(=O)O[C@@H](C=CCC(C)C)C[C@@H]3CC[C@H](C)[C@@H](C1)O3)O2,1.02,-0.205,-0.594,-0.278 (inactive),0.682,1.29,0.595,0.808,1.13,0.0531,1.27,-0.763,0.748,-0.126,-0.468,-0.0194,0.0815,-0.447,0.536,1.63
COC(=O)[C@H](C)NC(=O)CCC1CC(OC(=O)NCCc2ccc(F)cc2)CC2(CCCC(COC(=O)NCCc3ccccc3OC)O2)O1 (stereo not given in full),0.557,-0.0554,-0.494,-0.221 (inactive),1.11,1.05,0.484,1.16,1.26,0.176,1.35,-0.466,0.638,0.48,-0.211,-0.0403,0.0141,0.177,0.195,0.434
C[C@@H](c1ccccc1)N1C(=O)[C@H]2[C@H]3[C@H](O)[C@H](O)CC(=NOC[C@@H](O)COCc4ccco4)[C@H]3CC[C@H]2C1=O,0.975,-0.427,-1.27,0.319 (inactive),-0.185,1.21,1.07,1.14,1.59,0.574,-0.788,-0.978,0.858,-0.858,-1.65,-0.196,0.0952,-0.285,-0.175,-0.0662
CC(CCC(=O)OC[C@H]1O[C@H](C#Cc2ccccc2)C=C[C@@H]1Oc1ccc(C)cc1)=NOC[C@@H](C)[C@H](OCc1ccccc1)C(C)C,-1.11,-0.247,-0.506,0.371 (inactive),-0.434,-1.3,-1.05,-1.09,-0.613,0.211,-1.89,-0.982,-0.502,-1.24,-0.336,-0.0573,-0.899,-0.902,-0.746,-0.79
CCCCOC(OCCCC)C(O)CSc1ccc2ccccc2c1 (stereo not given),0.302,0.166,-0.392,-0.0185 (inactive),0.379,0.68,0.549,0.589,0.486,0.251,0.711,0.0395,0.64,-0.24,-0.19,-0.0441,0.171,-0.0281,0.506,0.086
CCOC(=O)[C@H](CC(C)C)NC(=O)CCC1CC(OC(=O)NCc2ccc3c(c2)OCO3)CC2(CCCC(COC(=O)NCCOC)O2)O1 (stereo not given in full),0.622,-0.27,-0.261,-0.191 (inactive),0.495,0.627,0.184,0.864,0.336,0.637,0.522,-0.322,0.249,0.221,-0.491,-0.0792,-0.2,-0.0615,0.956,1.05
